Measurements reported in PubChem BioAssay (Tox21).
Inconclusive results are not listed. Where a call stands in place of a potency, no number is given. Active and inactive are the calls of the source. The call rests on the fitted dose curve; in most records, active means well fitted activation curve with a large enough effect in the repeat runs; inconclusive means weak or mixed curves; inactive means flat fitted curve, though single readings scatter.

assay: A CellTox Green Cytotoxicity Assay to monitor cytotoxicity in HepG2 cells - 8 hour (AID 1224890); conditions: CellTox Green fluorescence; series mostly up to 76.8 µM; further: nearly all actives have a fitted effect of over 45% in size
Procedure, shortened: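 Cells and non-lytic dye reagent are dispensed together (600 HepG2 cells/well) and incubated 5 h before DMSO compound transfer. Kinetic fluorescence is then recorded in the same wells during 40 h at 37 C.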

SMILES	Potency
CCCCCCC(=O)c1ccccc1	inactive
CNC(=O)c1c(I)c(NC(C)=O)c(I)c(C(=O)O)c1I	inactive
CCCCCCCCCCCCCC(=O)OCC	inactive
C=CCN(CC=C)CC=C	inactive
CC(O)C(CO)C(C)O (centres undefined)	inactive
O=C(O)/C=C(\CC(=O)O)C(=O)O	inactive
CC(=O)Nc1ccc(S(=O)(=O)Nc2cc(C)on2)cc1	inactive
C[C@@H](CN1CC(=O)NC(=O)C1)N1CC(=O)NC(=O)C1	inactive
CCN(CC)CC	inactive
CCCCCCCCOCCC#N	inactive
CC/C=C/CCCCCCCCCCOC(C)=O	inactive
CC/C=C\CCOC(=O)c1ccccc1	inactive
COC(=O)c1ccc(C(=O)O)cc1	inactive
COC(=O)C(c1ccccc1Cl)N1CCc2sccc2C1 (centres undefined)	inactive
CCCCOCCCC	inactive
Cc1ccc2ccccc2n1	inactive
CC(C)(C)c1ccc(N)cc1	inactive
Cc1ccccc1OCC(=O)O	inactive
O=C(O)Cc1c(Cl)ccc(Cl)c1Cl	inactive
CCCCCCCCCCCCCCBr	inactive
C=C(C)C(=O)OCCOC1CC2CC1C1C=CCC21 (centres undefined)	inactive
COC(=O)/C=C(\C)CCC=C(C)C	inactive
Clc1cc(Cl)c(Cl)c(Cl)c1Cl	inactive
CCCc1ncc(C(=O)O)s1	inactive
Cc1cc(C)c(N)c(Cl)c1	inactive
CC(C)C(=O)Nc1cccc(C2CN3CCSC3=N2)c1 (centres undefined)	inactive
COc1cc(C(=O)NC2CCCNC2)cc(OC)c1OC (centres undefined)	inactive
CCO/C=C1\N=C(c2ccccc2)OC1=O	inactive
CCCC(=O)C(CC)Sc1ccoc1C (centres undefined)	inactive
